Data from PubChem BioAssay (EPA / NIEHS).
Values joined by “and” are separate entries in the source; they are usually repeats but may differ in a detail not shown here. Equal entries are not always repeated. Some structures have more than one record in an assay (separate samples or runs), and their calls can disagree. Active and inactive are the calls of the source. How the source made its calls: active means hit-call score of the fitted dose curve at least 0.9, where 1 is the maximum; inactive means score below 0.9.

Columns and labels:
Details in all cases: mRNA level, 48 h; actives raise or lower the signal
[1] = read-out: JUN Transcription Factor, JUN (gene 3725); experiment: LTEA_HepaRG_JUN: Life Technologies and Expression Analysis (LTEA) Assay for JUN Transcription Factor using HepaRG (AID 2283513)
Outline: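 Human HepaRG liver cells receive test chemicals in 0.5% DMSO for 48 h across an eight-point range topping at 100 uM. Expression changes in JUN are scored in both directions against the DMSO vehicle.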

[2] = read-out: Lipase C (LIPC), LIPC (gene 3990); experiment: LTEA_HepaRG_LIPC: Life Technologies and Expression Analysis (LTEA) Assay for Lipase C (LIPC) using HepaRG (AID 2283514)
Outline: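 Read-out is LIPC transcript level by TaqMan qRT-PCR, normalized to three housekeeping genes, after 48 h chemical treatment of human HepaRG liver cells. Curves span eight concentrations topping at 100 uM; activity in either direction scored relative to 0.5% DMSO.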

[3] = read-out: Lipoprotein lipase (LPL), LPL (gene 4023); experiment: LTEA_HepaRG_LPL: Life Technologies and Expression Analysis (LTEA) Assay for Lipoprotein lipase (LPL) using HepaRG (AID 2283515)
Outline: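 Read-out is LPL transcript level by qRT-PCR, normalized to three housekeeping genes and fitted bidirectionally against the DMSO control. Human HepaRG cells received chemicals for 48 h at up to 100 uM.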

[4] = read-out: MicroRNA 122 (MIR122), gene 406906; experiment: LTEA_HepaRG_MIR122: Life Technologies and Expression Analysis (LTEA) Assay for MicroRNA 122 (MIR122) using HepaRG (AID 2283516); further: the transcript read is the microRNA miR-122
Outline: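 HepaRG, 48 h exposure, 8-pt half-log from 100 uM, 0.5% DMSO; TaqMan qRT-PCR; bidirectional fit vs DMSO.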

[5] = read-out: matrix metalloproteinase-10 (MMP10), MMP10 (gene 4319); experiment: LTEA_HepaRG_MMP10: Life Technologies and Expression Analysis (LTEA) Assay for matrix metalloproteinase-10 (MMP10) using HepaRG (AID 2283517)
Outline: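 Gain or loss of MMP10 mRNA is fitted relative to the 0.5% DMSO vehicle. The human hepatic line HepaRG receives a 48-hour serum-free exposure, in duplicate, with a maximum concentration of 100 uM.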

[6] = read-out: MYC, MYC (gene 4609); experiment: LTEA_HepaRG_MYC: Life Technologies and Expression Analysis (LTEA) Assay for MYC using HepaRG (AID 2283518)
Outline: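 Differentiated HepaRG cells exposed 48 h in serum-free induction medium to 8 concentrations (top 100 uM, half-log steps; 0.5% DMSO), duplicate. MYC mRNA measured by Fluidigm qRT-PCR, normalized to ACTB, GAPDH, POLR2A; bidirectional fit versus DMSO.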

[7] = read-out: matrix metalloproteinase-3 (MMP3), MMP3 (gene 4314); experiment: LTEA_HepaRG_MMP3: Life Technologies and Expression Analysis (LTEA) Assay for matrix metalloproteinase-3 (MMP3) using HepaRG (AID 2283519)
Outline: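 HepaRG, human; 48 h dosing, 8 conc. (max 100 uM, half-log), duplicate, 0.5% DMSO. Readout: MMP3 transcript by Fluidigm TaqMan qRT-PCR, ACTB/GAPDH/POLR2A-normalised. Gain or loss fitted vs DMSO.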

[8] = read-out: Paternally Expressed 10 (PEG10), PEG10 (gene 23089); experiment: LTEA_HepaRG_PEG10: Life Technologies and Expression Analysis (LTEA) Assay for Paternally Expressed 10 (PEG10) using HepaRG (AID 2283520);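 on AC50: PEG10 transcript by qRT-PCR normalised to ACTB GAPDH and POLR2A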
Outline: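 Chemicals tested on HepaRG cells for 48 h, highest concentration 100 uM. PEG10 expression assessed by qRT-PCR relative to DMSO control.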

[9] = read-out: Nuclear factor NF-kappa-B p105 subunit (Homo sapiens) (UniProt P19838); experiment: LTEA_HepaRG_NFKB1: Life Technologies and Expression Analysis (LTEA) Assay for Nuclear Factor Kappa B Subunit 1 (NFKB1) using HepaRG (AID 2283521)
Outline: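 NFKB1 transcript was measured by TaqMan qRT-PCR on Fluidigm arrays, normalised to three housekeeping genes and fitted in both directions against 0.5% DMSO. HepaRG cells were dosed in duplicate for 48 h in serum-free induction medium, eight half-log steps from 100 uM.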

[10] = read-out: Phosphatase and tensin (PTEN), PTEN (gene 5728); experiment: LTEA_HepaRG_PTEN: Life Technologies and Expression Analysis (LTEA) Assay for Phosphatase and tensin (PTEN) using HepaRG (AID 2283523)
Outline: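 Read-out is PTEN transcript level by multiplexed TaqMan qRT-PCR after 48 h chemical treatment of human HepaRG cultures in serum-free induction medium. Concentrations spanned 100 uM downward in half-log steps, 0.5% DMSO throughout; activity fitted in both directions against vehicle.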

[11] = read-out: solute carrier (SLC22A1), SLC22A1 (gene 6580); experiment: LTEA_HepaRG_SLC22A1: Life Technologies and Expression Analysis (LTEA) Assay for solute carrier (SLC22A1) using HepaRG (AID 2283524)
Outline: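 HepaRG (human liver line), 48 h dosing in serum-free induction medium; 8 conc., half-log down from 100 uM, 0.5% DMSO vehicle, duplicates. Endpoint: SLC22A1 mRNA, qRT-PCR, housekeeping-normalized; gain/loss fit vs DMSO.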

[12] = read-out: Pyruvate Dehydrogenase Kinase 4 (PDK4), PDK4 (gene 5166); experiment: LTEA_HepaRG_PDK4: Life Technologies and Expression Analysis (LTEA) Assay for Pyruvate Dehydrogenase Kinase 4 (PDK4) using HepaRG (AID 2283525)
Outline: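 In this multiplexed human HepaRG expression assay, cells are treated 48 h with test chemicals across an eight-point range starting at 100 uM. PDK4 mRNA changes, normalized to ACTB/GAPDH/POLR2A, are fitted in both directions relative to vehicle.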

[13] = read-out: NAD(P)H dehydrogenase [quinone] 1 (NQO1), NQO1 (gene 1728); experiment: LTEA_HepaRG_NQO1: Life Technologies and Expression Analysis (LTEA) Assay for NAD(P)H dehydrogenase [quinone] 1 (NQO1) using HepaRG (AID 2283526)
Outline: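 Human HepaRG hepatic cells received chemicals for 48 h in serum-free induction medium with 0.5% DMSO, up to 100 uM. Expression was assessed by TaqMan qRT-PCR against housekeeping controls and fitted bidirectionally against DMSO.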

[14] = read-out: Nuclear factor erythroid 2-related factor 2 (Homo sapiens) (UniProt Q16236); experiment: LTEA_HepaRG_NFE2L2: Life Technologies and Expression Analysis (LTEA) Assay for Nuclear factor erythroid 2-related factor 2 (NFE2L2) Transcription Factor using HepaRG (AID 2283527)
Outline: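 Transcript level of NFE2L2 is the read-out, measured by microfluidic TaqMan qRT-PCR and normalized to three housekeeping genes. Human HepaRG cultures received test chemical for 48 h at up to 100 uM in half-log steps. Gain or loss of signal is fitted relative to 0.5% DMSO.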

[15] = read-out: succinate dehydrogenase complex iron sulfur subunit B (SDHB), SDHB (gene 6390); experiment: LTEA_HepaRG_SDHB: Life Technologies and Expression Analysis (LTEA) Assay for succinate dehydrogenase complex iron sulfur subunit B (SDHB) using HepaRG (AID 2283528)
Outline: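 SDHB transcript level read by TaqMan qRT-PCR, housekeeping-normalised (ACTB, GAPDH, POLR2A), after 48 h chemical treatment of plated HepaRG cells; eight concentrations top 100 uM, half-log steps, 0.5% DMSO, duplicates; fitted both directions against DMSO.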

[16] = read-out: Signal transducer and activator of transcription 3 (Homo sapiens) (UniProt P40763); experiment: LTEA_HepaRG_STAT3: Life Technologies and Expression Analysis (LTEA) Assay for Signal transducer and activator of transcription (STAT3) using HepaRG (AID 2283529)
Outline: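 Read-out is STAT3 mRNA level by qRT-PCR, normalized to three housekeeping genes, in human HepaRG liver cells treated for 48 h. Concentrations ran from 100 uM downward in half-log steps; curves were fitted for gain or loss relative to 0.5% DMSO.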

[17] = read-out: sulfotransferase 2A1 (SULT2A1), SULT2A1 (gene 6822); experiment: LTEA_HepaRG_SULT2A1: Life Technologies and Expression Analysis (LTEA) Assay for sulfotransferase 2A1 (SULT2A1) using HepaRG (AID 2283531)
Outline: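 HepaRG human liver cells, 48 h exposure in serum-free induction medium to 8 half-log concentrations topping at 100 µM (0.5% DMSO), duplicate wells. SULT2A1 mRNA measured by TaqMan qRT-PCR, normalized to ACTB/GAPDH/POLR2A; bidirectional fit against DMSO.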

[18] = read-out: Transforming Growth Factor (TGFA), TGFA (gene 7039); experiment: LTEA_HepaRG_TGFA: Life Technologies and Expression Analysis (LTEA) Assay for Transforming Growth Factor (TGFA) using HepaRG (AID 2283532)
Outline: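 HepaRG (human liver line), 48 h exposure, 8 conc. half-log down from 100 uM, 0.5% DMSO vehicle, duplicates; serum-free induction medium. TGFA mRNA by TaqMan qRT-PCR, ACTB/GAPDH/POLR2A normalization; gain/loss fit vs DMSO.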

[19] = read-out: Protein phosphatase 2A (PPP2R4), PTPA (gene 5524); experiment: LTEA_HepaRG_PPP2R4: Life Technologies and Expression Analysis (LTEA) Assay for Protein phosphatase 2A (PPP2R4) using HepaRG (AID 2283522)
Outline: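 Gene-expression endpoint in HepaRG hepatic cells: 48 h treatment across eight half-log concentrations up to 100 uM in 0.5% DMSO. PPP2R4 mRNA by qRT-PCR, normalized to three endogenous control genes.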

[20] = read-out: solute carrier (SLCO1B1), SLCO1B1 (gene 10599); experiment: LTEA_HepaRG_SLCO1B1: Life Technologies and Expression Analysis (LTEA) Assay for solute carrier (SLCO1B1) using HepaRG (AID 2283530)
Outline: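 Differentiated human HepaRG cells were exposed for 48 h in serum-free induction medium to eight half-log concentrations, top 100 uM, in 0.5% DMSO. SLCO1B1 mRNA was measured by qRT-PCR, normalized to ACTB, GAPDH and POLR2A, and fitted bidirectionally against DMSO.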

Measured: AC50

Sequence of Signal transducer and activator of transcription 3 (Homo sapiens) (P40763 whole entry, looked up): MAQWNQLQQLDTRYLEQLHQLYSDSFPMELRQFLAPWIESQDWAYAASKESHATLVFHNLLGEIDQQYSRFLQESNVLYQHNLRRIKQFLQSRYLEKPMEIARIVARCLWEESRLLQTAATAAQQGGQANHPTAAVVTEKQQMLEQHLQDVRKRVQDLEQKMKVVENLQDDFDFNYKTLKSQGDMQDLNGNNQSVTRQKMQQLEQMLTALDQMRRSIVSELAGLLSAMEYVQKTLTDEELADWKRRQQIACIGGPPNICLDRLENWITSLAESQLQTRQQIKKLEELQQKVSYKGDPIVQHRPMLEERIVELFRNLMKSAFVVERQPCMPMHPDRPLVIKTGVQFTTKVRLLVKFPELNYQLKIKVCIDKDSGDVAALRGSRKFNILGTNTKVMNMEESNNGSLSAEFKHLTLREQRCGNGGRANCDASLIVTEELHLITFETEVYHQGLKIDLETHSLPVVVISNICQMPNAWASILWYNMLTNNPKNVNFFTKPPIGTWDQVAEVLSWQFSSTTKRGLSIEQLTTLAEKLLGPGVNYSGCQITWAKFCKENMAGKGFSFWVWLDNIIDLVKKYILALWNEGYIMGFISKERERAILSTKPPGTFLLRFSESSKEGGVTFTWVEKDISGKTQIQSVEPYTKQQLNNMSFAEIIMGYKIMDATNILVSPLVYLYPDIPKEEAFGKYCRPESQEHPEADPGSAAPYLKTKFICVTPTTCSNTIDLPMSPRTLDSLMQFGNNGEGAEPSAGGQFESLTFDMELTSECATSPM
Sequence of Nuclear factor NF-kappa-B p105 subunit (Homo sapiens) (P19838 whole entry, looked up): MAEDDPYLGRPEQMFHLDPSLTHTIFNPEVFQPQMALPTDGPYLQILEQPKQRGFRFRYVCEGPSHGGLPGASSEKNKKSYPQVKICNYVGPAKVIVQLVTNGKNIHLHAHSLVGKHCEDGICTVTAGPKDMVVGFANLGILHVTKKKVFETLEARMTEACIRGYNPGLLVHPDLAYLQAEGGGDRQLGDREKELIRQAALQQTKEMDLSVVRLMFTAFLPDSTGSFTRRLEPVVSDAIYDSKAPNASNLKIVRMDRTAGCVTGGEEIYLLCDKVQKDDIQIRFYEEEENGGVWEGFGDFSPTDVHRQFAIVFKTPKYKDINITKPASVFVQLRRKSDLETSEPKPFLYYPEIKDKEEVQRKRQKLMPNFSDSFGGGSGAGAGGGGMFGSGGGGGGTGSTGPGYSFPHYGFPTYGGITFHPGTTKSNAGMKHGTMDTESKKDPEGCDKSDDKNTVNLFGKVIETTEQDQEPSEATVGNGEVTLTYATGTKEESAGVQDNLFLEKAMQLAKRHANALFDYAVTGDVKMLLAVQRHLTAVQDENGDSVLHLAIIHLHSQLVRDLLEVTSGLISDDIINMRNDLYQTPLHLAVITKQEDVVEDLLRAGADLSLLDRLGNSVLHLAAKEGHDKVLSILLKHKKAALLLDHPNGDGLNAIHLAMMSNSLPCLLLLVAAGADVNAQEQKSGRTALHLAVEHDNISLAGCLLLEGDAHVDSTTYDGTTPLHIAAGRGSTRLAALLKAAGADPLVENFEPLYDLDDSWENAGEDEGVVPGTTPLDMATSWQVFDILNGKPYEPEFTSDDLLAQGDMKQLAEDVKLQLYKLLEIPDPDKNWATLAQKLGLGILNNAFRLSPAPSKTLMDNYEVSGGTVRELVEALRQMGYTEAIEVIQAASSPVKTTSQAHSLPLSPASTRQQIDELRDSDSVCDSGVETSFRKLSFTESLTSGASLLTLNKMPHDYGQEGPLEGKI
Sequence of Nuclear factor erythroid 2-related factor 2 (Homo sapiens) (Q16236 whole entry, looked up): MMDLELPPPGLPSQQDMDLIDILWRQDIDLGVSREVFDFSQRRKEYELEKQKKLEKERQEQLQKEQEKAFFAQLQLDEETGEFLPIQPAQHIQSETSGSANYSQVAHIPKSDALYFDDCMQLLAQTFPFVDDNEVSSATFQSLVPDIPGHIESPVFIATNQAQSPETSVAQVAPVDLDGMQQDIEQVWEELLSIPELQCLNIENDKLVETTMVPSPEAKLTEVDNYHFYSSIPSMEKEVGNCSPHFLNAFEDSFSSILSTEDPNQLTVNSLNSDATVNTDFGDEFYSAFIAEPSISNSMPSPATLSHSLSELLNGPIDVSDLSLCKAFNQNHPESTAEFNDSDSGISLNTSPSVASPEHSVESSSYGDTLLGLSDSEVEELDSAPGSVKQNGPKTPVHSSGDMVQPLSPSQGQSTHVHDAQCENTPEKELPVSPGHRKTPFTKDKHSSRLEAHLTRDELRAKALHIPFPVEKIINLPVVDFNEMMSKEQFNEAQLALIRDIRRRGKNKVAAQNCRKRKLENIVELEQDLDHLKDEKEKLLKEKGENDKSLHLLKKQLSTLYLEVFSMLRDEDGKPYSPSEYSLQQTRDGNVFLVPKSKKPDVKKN

Oc1ccc(Cl)cc1Cc1ccccc1
inactive: [1] | [2] | [3] | [4] | [5] | [6] | [7] | [9] | [10] | [11] | [12] | [13] | [14] | [15] | [16] | [17] | [18]
active: [2] 80.2 µM | [3] 82.2 µM and 89.3 µM | [4] 82.4 µM | [8] 89 µM and 77.3 µM and 78.6 µM | [9] 15.7 µM | [10] 86 µM | [11] 91.8 µM and 91.6 µM | [12] 76.8 µM and 83.6 µM

CNC(=O)Oc1cccc(N=CN(C)C)c1
not listed: [9] | [19] | [20]
inactive: all other assays above

O=[N+]([O-])/N=C1\NCCN1Cc1ccc(Cl)nc1
active: [2] 36.4 µM | [3] 33 µM | [4] 23.9 µM | [8] 16.6 µM | [19] 24.3 µM | [11] 50 µM | [12] 34.4 µM | [13] 29.1 µM | [14] 18.9 µM | [15] 25.8 µM | [16] 20.1 µM | [17] 31.8 µM
inactive: [1] | [5] | [6] | [7] | [10] | [18]

C[C@H]1[C@H](c2ccc(Cl)cc2)SC(=O)N1C(=O)NC1CCCCC1
inactive: [1] | [7] | [10] | [12] | [13] | [16]
active: [2] 36.5 µM | [3] 60.7 µM | [4] 60 µM | [5] 79.5 µM | [6] 71.1 µM | [8] 12.8 µM | [11] 50 µM | [14] 73 µM | [15] 26.7 µM | [17] 93.4 µM | [18] 69.5 µM

CC[C@H](C)[C@H]1O[C@]2(C=C[C@@H]1C)C[C@@H]1C[C@@H](C/C=C(\C)[C@@H](O[C@H]3C[C@H](OC)[C@@H](O[C@H]4C[C@H](OC)[C@@H](O)[C@H](C)O4)[C@H](C)O3)[C@@H](C)/C=C/C=C3\CO[C@@H]4[C@H](O)C(C)=C[C@@H](C(=O)O1)[C@]34O)O2 (tested in a mixture with another compound)
inactive: [9]
active: [1] 18.8 µM | [2] 13.8 µM | [3] 13.5 µM | [4] 7.42 µM | [5] 11.7 µM | [6] 13.9 µM | [7] 40.2 µM | [8] 49.3 µM | [10] 54.5 µM | [11] 9.94 µM | [12] 16.3 µM | [13] 49.7 µM | [14] 14 µM | [15] 59.5 µM | [16] 46 µM | [17] 8.58 µM | [18] 13.9 µM

OCCOc1ccccc1
not listed: [9] | [19]
inactive: all other assays above

CC(C)(C)C(O)/C(=C\c1ccc(Cl)cc1Cl)n1cncn1 (stereo not given)
active: [1] 72.7 µM | [2] 21.5 µM | [3] 12.4 µM | [8] 62.5 µM | [10] 79.1 µM | [11] 21 µM | [12] 29.4 µM | [14] 75.3 µM | [17] 35.2 µM
inactive: [4] | [5] | [6] | [7] | [13] | [15] | [16] | [18]

Clc1ccccc1-c1nnc(-c2ccccc2Cl)nn1
active: [8] 30.7 µM | [11] 50 µM
not listed: [9] | [19] | [20]
inactive: all other assays above

COP(=S)(OC)Oc1ccc([N+](=O)[O-])cc1
not listed: [19] | [20]
inactive: all other assays above

O=C(O)CCCOc1ccc(Cl)cc1Cl
active: [8] 10.4 µM | [12] 50.8 µM
not listed: [9] | [19] | [20]
inactive: all other assays above

O=C(O)COc1ccc(Cl)cc1Cl
active: [8] 10.1 µM | [12] 38.5 µM
not listed: [3] | [9] | [19] | [20]
inactive: all other assays above

CNC(=O)/C=C(\C)OP(=O)(OC)OC
active: [12] 37.1 µM
not listed: [9] | [19] | [20]
inactive: all other assays above
